# Reference: PubChem BioAssay AID1662 (Broad Institute, 2009)
# In all, about 300,000 compounds went through this assay and about 4,000 (1.3%) were called active. Only a selection was taken, and actives are over-represented in it overall. Values without a mark were called inactive.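 The calls were made as follows: active = mean replicate score, as percent of positive control median, at least 50; inconclusive = mean below 50 but one replicate at or above 50; inactive = mean and every replicate below 50.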
# Assay: kanamycin survival loss of SKKanGAS strain – BacTiter-Glo luminescence, streptokinase expression inhibitor project, primary screen (AID 1662);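 also: strain carries kanamycin resistance gene driven by streptokinase promoter and grows in 40 µg/ml kanamycin; loss of luminescence reflects streptokinase promoter inhibition or plain growth inhibition; 0% = median of DMSO wells and 100% = positive control at its reference dose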
# Conditions: S. pyogenes SKKanGAS, kanamycin growth, 6 h, at 7.5 µM, active compounds read high
row,SMILES,inhibition
1,O=C(NNC(=S)NC(=O)c1cn(-c2ccccc2)nc1-c1ccccc1)c1ccncc1,99.7% (active)
2,O=C(Nc1cccc(C(F)(F)F)c1)c1ccc(N2CCNCC2)c([N+](=O)[O-])c1,-0.102%
3,Cc1ccc2c(c1)-c1c(ssc1=S)C(C)(C)N2C(=O)CN1C(=O)c2ccccc2C1=O,24.3%
4,Cc1cccc([C@@H]2[C@@H]3C(=O)N(Cc4ccccc4)C(=O)[C@@H]3[C@]3(Cc4ccc(Cl)cc4)C(=O)N(c4cccc(Cl)c4)C(=O)N23)c1,-2.38%
5,CN(C)c1nc(=Nc2cccc(Cl)c2)ss1,53.2% (active)
6,C/C(=N\NC(=S)NC(C)C)c1ccc(C(C)(C)C)cc1,15.9%
7,COc1cccc(CN(C)CC2CCCN(CCc3ccc(Cl)cc3)C2)c1OC (centres undefined),-0.785%
8,Cc1ccccc1-n1c(SCC(=O)Nc2cccc3ccccc23)nc(O)cc1=O,18.6%
9,CSCCC(NS(=O)(=O)c1ccccc1F)C(=O)N1CC=C(c2ccccc2)CC1 (centres undefined),-1.43%
10,CC1(C)C=C2[C@H]3CC[C@@H]4[C@@]5(C)CCC(=O)C(C)(C)[C@@H]5CC[C@@]4(C)[C@]3(C)CC[C@@]2(C(=O)O)CC1,96.7% (active)
11,CCCCCCCCCCCCN1[C@@H](CC(C)=O)c2cc(F)cc(F)c2S1(=O)=O,18.6%
12,C[C@H](NC(=O)c1nc[nH]c1C(=O)N[C@@H](C)C(=O)OC(C)(C)C)C(=O)OC(C)(C)C,1.23%
13,O=C(NC1CCCCC1)c1cc([N+](=O)[O-])ccc1N1CCOCC1,3.56%
14,O=C(NCC(=O)N1CCN(c2ccccc2O)CC1)c1ccc2ccccc2c1,11.7%
15,Nc1nc(SCC(=O)NNc2c(Cl)cc(Cl)cc2Cl)n[nH]1,7.52%
16,CC1(C)CC2CC(C)(CN2c2ncnc3ccc(Br)cc23)C1 (centres undefined),18.3%
17,CCn1c2ccccc2c2cc(NC(=O)COC(=O)c3ccccc3Br)ccc21,2.54%
18,Cc1sc2nc(SCCO)n(-c3ccccc3)c(=O)c2c1C,7.52%
19,COC(=O)c1ccc(NC(=O)C23CC4CC(C2)CC(n2cnc(Cl)n2)(C4)C3)cc1,-3.03%
20,Cc1cccc(NC(=S)NCCN(C2CCCCC2)C2CCCC2)c1,-5.79%
21,O=C(Nc1ccccc1)N1CCN(C(=O)Nc2ccccc2)CC1,3.57%
22,O=C(CSc1ccc(-c2ccccn2)nn1)Nc1ccccc1,-3.36%
23,COc1ccccc1N1CCN(c2ncnc3sc(C)c(-c4ccccc4)c23)CC1,35.4%
24,Oc1cccc2ccc(/C=C/c3ccc(Br)s3)nc12,77.1% (active)

row,SMILES,inhibition
1,CCCC(=O)Nc1nc2ccc(NC(=O)c3cccnc3)cc2s1,-13.3%
2,CCOC(=O)c1ccc(NC(=O)c2nc[nH]c2C(=O)N[C@@H](CCCCNC(=O)OC(C)(C)C)C(=O)OC(C)(C)C)cc1,50.8% (active)
3,CCN(CC)C(=O)CS(=O)CC(=O)Nc1cc(OCCOC)c(Cl)cc1Cl (centres undefined),0.17%
4,O=C(CCn1c(=O)[nH]c2ccccc2c1=O)NCCCN1CCN(c2cccc(Cl)c2)CC1,2.26%
5,O=C(NCCN1CCOCC1)c1cc(-c2cccs2)nc2ccccc12,-10.4%
6,CN1CCN(c2cc3c(cc2F)c(=O)c(C(=O)O)cn3CCF)CC1,66.8% (active)
7,O=C(Cc1c(F)cccc1Cl)N1CCN(C(=O)c2ccco2)CC1,-1.63%
8,Cc1ccc(Oc2nc(-c3ccccn3)nc3ccccc23)cc1,76.2% (active)
9,CCC(NC(=O)C1CCCC1)c1ccc(C)cc1 (centres undefined),5.2%
10,COC(=O)C1=C(C)NC2=C(C(=O)c3ccccc32)C1c1ccc(-c2ccc(C(=O)O)cc2)o1 (centres undefined),60.6% (active)
11,Cc1nc(NC(=O)c2ccc3c(c2)OCCO3)ccc1Br,-9.44%
12,CCN(CC)S(=O)(=O)c1ccc(N2CCOCC2)c(NC(=O)C2COc3ccccc3O2)c1 (centres undefined),2.77%
13,CCOC(=O)C1=C(c2ccc(OC)cc2)C(=O)c2ccccc2C1=O,54.9% (active)
14,O=C(Nc1cccc(-c2nc3ccccc3[nH]2)c1)c1ccc(C(=O)Nc2cccc(-c3nc4ccccc4[nH]3)c2)cc1,64% (active)
15,CCOC(=O)C1=C(C)Nc2sc(C(=O)c3ccc(Br)cc3)c(N)c2C1c1ccc(C(=O)OC)cc1 (centres undefined),22%
16,CCOc1ccc(C(=O)Nc2c3c(nn2-c2ccccc2)CS(=O)(=O)C3)cc1,1.84%
17,CCc1ccc(N(CC(=O)NCc2cccnc2)S(=O)(=O)c2ccccc2)cc1,-18.2%
18,C[C@@H]1CC[C@]2(O[C@@H](CCO)C[C@H](O)[C@H]2O)O1,-1.49%
19,Nc1ccc(S(=O)(=O)Nc2nccc(/C=C/c3ccc(Br)s3)n2)cc1,2.22%
20,COC(=O)c1cc(OC)ccc1-c1ccc(OC)cc1,11%
21,CS(=O)(=O)N1CCN(CC(=O)NC2CCCC2)CC1,-2.39%
22,Cc1cccc(NC(=S)Nc2ccc(Cl)c(Cl)c2)c1,82% (active)
23,CC(C)Oc1ccc(/C=N/NC(=O)c2nnn(-c3nonc3N)c2CN(C)C2CCCCC2)cc1,18.9%
24,CCOC(=O)c1cnc(Nc2nc3ccccc3o2)nc1CSC(=S)N1CCCCC1,30.1%

row,SMILES,inhibition
1,COc1ccccc1NC(=O)c1cc(N2C(=O)C3C4CCC(C4)C3C2=O)ccc1Cl (centres undefined),-15.7%
2,COc1ccc(N2CCC(CNC(=S)Nc3c(C)cccc3C)C2)cc1 (centres undefined),-4.36%
3,CC(=O)Nc1ccc(NC(=O)CSc2ncnc3c2cnn3Cc2ccccc2)cc1,3.94%
4,C=C(C)COc1ccc(-c2n[nH]c(C)c2-c2ccccc2OC)c(O)c1,10.6%
5,Cc1nc(NNC(=O)c2ccccc2)cc(-c2ccccc2)n1,-2.12%
6,COc1cnc(-c2ccccn2)nc1Oc1ccc(C(C)(C)C)cc1,78.3% (active)
7,Cc1cc(-c2ccc(C)c(S(=O)(=O)NC(C)Cc3ccco3)c2)on1 (centres undefined),2.44%
8,O=C(NCCOc1ccccc1F)Nc1ccc(Br)cc1,-7.4%
9,CCOC(=O)c1cc2c(=O)n3ccccc3nc2n(CC(C)C)c1=NC(=O)c1c(-c2c(F)cccc2Cl)noc1C,18.2%
10,Cc1cc([N+](=O)[O-])ccc1NC(=O)c1ccc(NC(=O)C(C)C)cc1,10.6%
11,Cc1ccc(-c2noc(CNC(=O)c3ccoc3C)n2)cc1,0.278%
12,Cc1onc(-c2ccccc2)c1C(=O)NNC(=S)NC(=O)c1ccc(F)cc1,7.91%
13,Cn1ncc2c(NNC(=O)Cc3cccc4ccccc34)ncnc21,-0.379%
14,O=C(Nc1nc2ccccc2s1)c1ccc2c(c1)OCO2,-10.7%
15,CSc1ccc(CN(C)CC(=O)NCc2ccc(F)cc2)cc1,-18.5%
16,CCOC(=O)C1CCN(C(=O)COC(=O)C2CCN(S(=O)(=O)c3ccc4c(c3)OCCO4)CC2)CC1,19.6%
17,O=c1[nH]oc(O)c1-c1ncc(C(F)(F)F)cc1Cl,-8.5%
18,CCN(CCn1cccn1)C(=O)CC1C(=O)NCCN1Cc1cccc(OC)c1OC (centres undefined),-6.29%
19,COC(=O)c1ccc(Oc2nc(Nc3ccc(F)cc3)nc(N3CCCC3)n2)cc1,18.8%
20,Oc1ccc(C2Nc3cccc4cccc(c34)N2)cc1,3.2%
21,COc1nc(NC2CCCCC2)nc(N2CCCCCC2)n1,75.9% (active)
22,OC(CNCCc1ccc(Cl)cc1Cl)COc1ccccc1 (centres undefined),8.35%
23,O=C(Nc1nnc(-c2ccccc2)o1)c1cc(-c2cccs2)nc2ccccc12,92.3% (active)
24,CC(OC(=O)c1ccc2noc(-c3ccccc3)c2c1)C(N)=O (centres undefined),6.64%

row,SMILES,inhibition
1,CN(C)CCNC(=O)c1[nH]nc2c1CCc1ccccc1-2,-5.17%
2,CN(c1ccccc1)S(=O)(=O)c1ccc(Cl)c(C(=O)NCCc2c[nH]c3ccccc23)c1,4.79%
3,COc1ccc(-c2oc3ncnc(NCCCO)c3c2-c2ccc(OC)cc2)cc1,33.4%
4,O=C(CN1C(=O)NC2(CCCC2)C1=O)NCC1CCCO1 (centres undefined),-1.73%
5,COc1cccc(NC(=O)C2C(c3ccccc3)C2(Cl)Cl)c1 (centres undefined),31.8%
6,FC(F)(F)c1cccc(-c2cc3ccccc3nc2N2CCCC2)c1,51.7% (active)
7,CCCCC(NS(=O)(=O)c1ccc(C)cc1)C(=O)Oc1ccc2c3c(c(=O)oc2c1)CCC3 (centres undefined),8.5%
8,Nc1nc(NC(=O)/C=C/c2ccc(F)cc2)nn1-c1ccccc1,76.1% (active)
9,COc1ccc2nc(NC(=O)c3ccc(Br)s3)sc2c1,38.2%
10,COC(=O)C1=C(C)NC(=O)CC1c1ccccc1OC (centres undefined),4.98%
11,NC(=O)NC(=O)CSc1nc2cc([N+](=O)[O-])ccc2n1-c1cccc(C(F)(F)F)c1,97.7% (active)
12,CCOc1[nH]n(-c2ccc(Cl)cc2)c(=O)c1C=Nc1ccc(O)cc1,2.84%
13,Nc1nonc1-n1nnc(C(=O)N/N=C/c2ccccc2O)c1CN1CCCC1,-2.71%
14,CC1COc2ccccc2N1C(=O)c1ccc(F)cc1 (centres undefined),0.0101%
15,O=[N+]([O-])/C=C/c1ccc2c(ccn2Cc2ccccc2)c1,81% (active)
16,CCOc1ccc(NC(=O)NNC(=O)c2ccc(Cl)cc2Cl)cc1,-4.81%
17,O=c1c([N+](=O)[O-])cccn1Cc1ccc(F)cc1Cl,55.4% (active)
18,COc1cc(/C=N/Nc2nn3cnnc3c3ccccc23)cc(OC)c1OC,-2.2%
19,O=C(c1cccs1)N(Cc1cc2ccccc2[nH]c1=O)CC1CCCO1 (centres undefined),-2.88%
20,Cc1ccccc1C(=O)Nc1ccccc1Sc1ccccc1,25.4%
21,COc1ccccc1CCNC(=O)c1c(C)nn(CC(C)C)c1Cl,-0.777%
22,O=C(OCc1ccc(Br)cc1)c1cccc(-c2nnc(-c3ccccc3)o2)c1,7.23%
